Measurements reported in PubChem BioAssay (NCATS).
Results filed as inconclusive are left out. The source made the active and inactive calls. The call rests on the fitted dose curve; in most records, active means well fitted curve in the direction sought with a large enough effect; inconclusive means small, poorly fitted or top-dose-only effect, or another doubt; inactive means no such curve, though single readings can be large; an effect the other way counts as inactive or inconclusive.

Columns and labels:
[1] = Cellular Toxicity (caspase-3) HepG2 (AID 654);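 further: cells exposed to compound for 16 hours before reading; 0% = DMSO alone and 100% = caspase signal from 100 µM tamoxifen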
Method in brief: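 HepG2 cells (1500/well) were treated 16 h at 37 °C in complete medium, then caspase 3/7 activity was read by Caspase-Glo luminescence. Data were normalized to DMSO and 100 uM tamoxifen; AC50 came from Hill-equation fits of qHTS concentration-response.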

[2] = Cellular Toxicity (caspase-3) Jurkat (AID 655);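 further: cells exposed to compound for 16 h at 37 °C before reading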
Method in brief: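 Jurkat cells (5000/well) in complete medium were treated with compounds for 16 hr at 37 °C, then Caspase-Glo 3/7 luminescence was read after 20 min at room temperature. Data normalized to DMSO (basal) and 100 uM tamoxifen (100%); AC50 from Hill fit.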

[3] = Cellular Toxicity (caspase-3) HUV-EC-C (AID 656)
Method in brief: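 HUV-EC-C endothelial cells, 1000/well, were pre-incubated 5 hr at 37°C, then exposed to compounds for 16 hr at 37°C. Caspase-Glo 3/7 luminescence was read after 20 min at room temperature. AC50 came from Hill fits, normalized to DMSO and 100 uM tamoxifen.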

[4] = Cellular Toxicity (caspase-3) SHSY5Y (AID 657)
Method in brief: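 SH-SY5Y human neuroblastoma cells (1500/well) were treated with compounds for 16 h at 37 °C, then Caspase-Glo 3/7 luminescence was read after 1 h at room temperature. Data normalized to DMSO and 10 uM staurosporine; AC50 from Hill fits.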

[5] = Cellular Toxicity (caspase-3) BJ (AID 658); conditions: Potency: caspase-3 activation;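 further: 0% = DMSO basal and 100% = 10 µM staurosporine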
Method in brief: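 BJ human foreskin fibroblasts, 1000 cells/well, treated 16 hours at 37 °C in complete medium; caspase 3/7 activity by Caspase-Glo luminescence after 1 hr at room temperature. Normalized to DMSO and 10 uM staurosporine; AC50 from Hill fits.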

[6] = Cellular Toxicity (caspase-3) MRC-5 (AID 659);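 further: 0% = DMSO basal and 100% = 10 µM staurosporine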
Method in brief: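 MRC-5 human normal lung fibroblasts, 1500 cells/well, treated 16 h at 37 °C in complete medium. Caspase 3/7 measured by Caspase-Glo luminescence after 1 h at room temperature. Normalized to DMSO and 10 uM staurosporine; AC50 from Hill fit.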

[7] = Cellular Toxicity (caspase-3) Mesangial (AID 660)
Method in brief: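 Human renal glomerular mesangial cells, 1000/well, 5 h at 37 C before 16 h compound treatment. Caspase-Glo 3/7 luminescence after 20 min; normalized to DMSO and 100 uM tamoxifen, AC50 from Hill fit.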

[8] = Cellular Toxicity (caspase-3) SK-N-SH (AID 661); conditions: SK-N-SH caspase-3 activation, qHTS; caspase-3 activation: at 91.7 µM (top of the series), DMSO as zero, staurosporine as full;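 further: 0% = DMSO basal and 100% = 10 µM staurosporine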
Method in brief: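 Human SK-N-SH neuroblastoma cells, 1500/well, were exposed to compounds for 16 hours at 37 °C. Caspase-Glo 3/7 luminescence was normalized to DMSO (basal) and 10 uM staurosporine (100%), and AC50 came from a Hill fit.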

[9] = Cellular Toxicity (caspase-3) H-4-II-E (AID 663);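 further: cells exposed to compound for 16 hr before readout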
Method in brief: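 Rat hepatoma H-4-II-E cells (1500/well) plated 5 hr, then exposed to compound titrations for 16 hr at 37 °C. Caspase-Glo 3/7 luminescence read after 20 min at RT; data normalized to DMSO and 100 uM tamoxifen, AC50 from Hill fits.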

[10] = Cellular Toxicity (caspase-3) Hek293 (AID 664); conditions: HEK293 caspase-3 activation, DMSO = 0%, 100 µM tamoxifen = 100%; at 92.2 µM (top of the series);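 further: cells exposed to compound for 16 h at 37 °C before readout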
Method in brief: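 HEK293 cells in complete medium treated 16 h at 37 °C, then Caspase-Glo 3/7 luminescence read after 20 min at room temperature. Normalized to DMSO and 100 uM tamoxifen; AC50 from Hill fit of concentration-response.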

[11] = Cellular Toxicity (caspase-3) N2a (AID 665);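 further: compound exposure lasted 16 h at 37 °C before readout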
Method in brief: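 Mouse N2a neuroblastoma cells, 1500 per well, treated 16 h at 37 °C in complete medium; caspase-3/7 activity by Caspase-Glo luminescence after 1 h. Normalized to DMSO and 10 uM staurosporine; AC50 from Hill fits.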

[12] = Cellular Toxicity (caspase-3) NIH 3T3 (AID 666);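 further: caspase signal read after 16 h compound exposure; 0% = DMSO basal and 100% = 100 µM tamoxifen stimulation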
Method in brief: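 Mouse NIH 3T3 fibroblasts (1000/well) treated 16 h at 37 C; caspase-3/7 activity measured by Caspase-Glo 3/7 luminescence after 20 min. Normalized to DMSO and 100 uM tamoxifen; AC50 from Hill fits.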

[13] = Cellular Toxicity (caspase-3) Renal Proximal Tubule (AID 667);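 further: cells exposed to compound for 16 hours at 37 °C before detection; 0% = DMSO basal and 100% = 10 µM staurosporine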
Method in brief: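 Primary rat proximal tubule cells, 1000/well, 5 h plating at 37 °C, then compound 16 h at 37 °C. Caspase-Glo 3/7 reagent, 1 h RT, luminescence. Normalized to DMSO (basal) and 10 uM staurosporine (100%); Hill-fit AC50.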

[14] = target: Cytochrome P450 3A4 (Homo sapiens) (UniProt P08684); assay: qHTS Assay for Inhibitors and Substrates of Cytochrome P450 3A4 (AID 884); further: on the % scale 0 is the no-effect control and ±100 the full control effect; nearly all actives have a fitted effect of over 50% in size
Method in brief: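 20 nM human CYP3A4 with 25 uM Luciferin-PPXE (at KM) in 200 mM KPO4, preincubated 10 min with compound; NADPH regeneration started a 60 min RT reaction. Luciferin detected by luminescence, normalized to 57 uM ketoconazole as full inhibition.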

Sequence of Cytochrome P450 3A4 (Homo sapiens) (P08684 whole entry, looked up): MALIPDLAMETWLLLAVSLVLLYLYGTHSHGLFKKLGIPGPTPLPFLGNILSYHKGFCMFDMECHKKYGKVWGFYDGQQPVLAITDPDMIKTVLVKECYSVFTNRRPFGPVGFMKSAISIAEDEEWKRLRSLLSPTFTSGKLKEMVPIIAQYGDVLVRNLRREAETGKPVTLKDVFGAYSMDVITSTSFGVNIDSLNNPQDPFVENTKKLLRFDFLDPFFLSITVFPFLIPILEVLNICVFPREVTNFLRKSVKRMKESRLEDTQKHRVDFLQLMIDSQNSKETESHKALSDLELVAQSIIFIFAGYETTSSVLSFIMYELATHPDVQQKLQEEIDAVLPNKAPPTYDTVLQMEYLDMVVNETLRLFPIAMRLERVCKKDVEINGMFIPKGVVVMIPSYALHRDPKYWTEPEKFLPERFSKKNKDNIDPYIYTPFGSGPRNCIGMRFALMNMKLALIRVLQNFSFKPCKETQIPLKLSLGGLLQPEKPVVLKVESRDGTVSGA

O.O.O.O.O.O.O.O=S(=O)([O-])[O-].[Co+2]
inactive: outcome [1] | Potency [2] | outcome [3] | Potency [4] | Potency [5] | outcome [6] | outcome [7] | Potency [8] | outcome [9] | caspase-3 activation [10] -1.13% | outcome [11] | outcome [12] | outcome [13]

C[C@H](CCC(=O)O)[C@H]1CC[C@H]2[C@@H]3[C@H](O)C[C@@H]4C[C@H](O)CC[C@]4(C)[C@H]3C[C@H](O)[C@]12C
inactive: outcome [1] | Potency [2] | outcome [3] | Potency [4] | Potency [5] | outcome [6] | outcome [7] | Potency [8] | outcome [9] | caspase-3 activation [10] -0.41% | outcome [11] | outcome [12] | outcome [13]

OCl
inactive: outcome [1] | Potency [2] | outcome [3] | Potency [4] | Potency [5] | outcome [6] | outcome [7] | Potency [8] | outcome [9] | caspase-3 activation [10] 2.43% | outcome [11] | outcome [12] | outcome [13]

CCOC(C)OCC
inactive: outcome [1] | Potency [2] | outcome [3] | Potency [4] | Potency [5] | outcome [6] | outcome [7] | Potency [8] | outcome [9] | caspase-3 activation [10] 0.677% | outcome [11] | outcome [12] | outcome [13]

CCCCC
inactive: outcome [1] | Potency [2] | outcome [3] | Potency [4] | Potency [5] | outcome [6] | outcome [7] | Potency [8] | outcome [9] | caspase-3 activation [10] 2.68% | outcome [11] | outcome [12] | outcome [13]

CC(C)O
inactive: outcome [1] | Potency [2] | outcome [3] | Potency [4] | Potency [5] | outcome [6] | outcome [7] | Potency [8] | outcome [9] | caspase-3 activation [10] 1.95% | outcome [11] | outcome [12] | outcome [13]

CC1=CCC2CC1C2(C)C (centres undefined)
inactive: outcome [1] | Potency [2] | outcome [3] | Potency [4] | Potency [5] | outcome [6] | outcome [7] | Potency [8] | caspase-3 activation [10] 0.916% | outcome [11] | outcome [12] | outcome [13]

CC[C@H]1OC(=O)[C@H](C)[C@@H](O[C@H]2C[C@@](C)(OC)[C@@H](O)[C@H](C)O2)[C@H](C)[C@@H](O[C@@H]2O[C@H](C)C[C@H](N(C)C)[C@H]2O)[C@](C)(O)C[C@@H](C)CN(C)[C@H](C)[C@@H](O)[C@]1(C)O
inactive: outcome [1] | Potency [2] | outcome [3] | Potency [4] | Potency [5] | outcome [6] | outcome [7] | outcome [9] | caspase-3 activation [10] 0.727% | outcome [11] | outcome [12] | outcome [13]

CC1=CC(=O)NS(=O)(=O)O1
inactive: outcome [1] | Potency [2] | outcome [3] | Potency [4] | Potency [5] | outcome [6] | outcome [7] | Potency [8] | outcome [9] | caspase-3 activation [10] -2.78% | outcome [11] | outcome [12] | outcome [13] | Potency [14]

ClC(Cl)Cl
inactive: outcome [1] | Potency [2] | outcome [3] | Potency [4] | Potency [5] | outcome [6] | outcome [7] | Potency [8] | outcome [9] | caspase-3 activation [10] 0.0594% | outcome [11] | outcome [12] | outcome [13]
